This is a sample that favours compounds with a hit; in the whole collection about 7.1% have one here.
MCF10A rerep: induces DNA re-replication in MCF 10a normal breast cells | MCF 10A DNA re-replication, Hoechst nuclear intensity, 48 h | AID 624296 | hit rate 2.9% among 350,000 | Potency, µM (top dose mostly 46.1 µM), for inactives: at the top dose activity, positive = re-replication, hits mostly activators; also: potency is read from the fitted curve at half-maximal effect; % of control where 0% means no effect; nearly all actives have a fitted effect of over 50% in size
IL1B secr inh: inflammasome signaling inhibition, IL-1 beta readout; hit rate 4.7% among 360,000; THP-1 LPS/ATP IL-1B secretion, AlphaLISA, 16 h; active compounds read low; activity change, % at 57.5 µM; in the data active = activity change below about -50%; inconclusive = mostly about -30% to -49%; also: % is scaled to controls: 0 for no effect and ±100 for the full control effect
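THP-1 cells pretreated 1 hr with compounds (up to 57.5 uM final), then stimulated with LPS (250 ng/mL final) plus ATP (1.25 mM final); secreted IL-1B measured by AlphaLISA after 16 hr, decreased signal indicating inhibition.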
SW480 rerep: induces DNA re-replication in SW480 colon adenocarcinoma cells; AID 624297; hit rate 1.8% among 340,000; SW480 DNA re-replication, Hoechst DNA content imaging, 48 h; Potency, µM (doses to about 46.1 µM), for inactives: at the top dose re-replication activation, usual class: activators; also: potency is read from the fitted curve at half-maximal effect; % of control where 0% means no effect; nearly all actives have a fitted effect of over 55% in size
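Image-based read-out: total Hoechst fluorescence of nuclei (405 nm excitation, 500-530 nm emission), with hits raising the fraction of high-intensity nuclei. SW480 colon cells incubated 48 hr with compounds at 37 C.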
PINK1 modulator: changes PINK1 expression; PINK1 immunofluorescence, high-content cytometry, 24 h; AID 624263; hit rate 0.2% among 410,000; Potency, µM (doses to about 76.6 µM), inactives show at the highest dose activation (PINK1 increase), hits mostly activators; active = well fitted activation curve with a large enough effect; inconclusive = small, poorly fitted or top-dose-only effect; cell line not stated here; also: potency is read from the fitted curve at half-maximal effect; % of control where 0% means no effect; nearly all actives have a fitted effect of over 65% in size
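PINK1 protein, normally rapidly degraded, was detected by immunofluorescence after 24 hour compound treatment of a stable cell line. Titration data (5 concentrations) came from laser-scanning cytometry, with CCCP-treated wells as controls.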
ATXN viability: cell viability loss in ATXN counter-screen | AID 651635 | Potency, µM (top dose mostly 56.7 µM), most hits filed as cytotoxic | hit rate 0.49% among 400,000 | S2 cells (HEK-293 line with an ATXN2-luciferase reporter) viability, CellTiter-Fluor protease fluorescence, 24 h; also: potency is read from the fitted curve at half-maximal effect; nearly all actives have a fitted effect of over 40% in size
ATXN2 expr inh: inhibitors of ATXN2 expression; HEK-293 ATXN2-luciferase reporter, luminescence, 24 h; Potency, µM (highest dose often 57 µM), inactives show at the highest dose activity change, negative = inhibition, hits mostly inhibitors; hit rate 0.72% among 360,000; also: potency is read from the fitted curve at half-maximal effect; % is scaled to controls: 0 for no effect and ±100 for the full control effect; nearly all actives have a fitted effect of over 55% in size
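qHTS (up to 57 uM final) was run with 24 h compound exposure of reporter cells at 37 °C. Each well was multiplexed: SteadyGlo luminescence measured ATXN2-luciferase expression after a fluorogenic Gly-Phe-AFC viability readout (25 uM final).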
* = called active by the depositor; i = inactive; u = inconclusive; x = not tested or not shown; [ ] = another dose, or the depositor's remark. Unless noted, calls follow the shape of the dose curve; as a rule, active = well fitted curve in the direction sought with a large enough effect; inconclusive = small, poorly fitted or top-dose-only effect, or another doubt; inactive = no such curve, though single readings can be large; an effect the other way counts as inactive or inconclusive.

SMILES | MCF10A rerep | IL1B secr inh | SW480 rerep | PINK1 modulator | ATXN viability | ATXN2 expr inh
Cc1cc(C(=O)N/N=C/c2ccc3c(c2)OCO3)c2ccccc2n1 | u | 99 | 10µM* | 3% | u | -16%
O=C(O)CCC(=O)N1N=C(c2ccccc2)CC1c1ccc(Br)cc1 (stereo unspecified) | -7% | 13 | -7%[9.22 µM] | 2% | i | 7%
CCc1oc2ccccc2c1C(=O)c1cc(Br)c(O)c(Br)c1 | 7.3µM* | 27 | -1% | 1% | u | -5%
CC1CN(C(=O)COC(=O)c2cnc(Cl)c(Cl)c2)CC(C)O1 (stereo unspecified) | u | -72* | -3% | 2% | i | 4%
Cc1cccc(NC(=O)c2cnn(-c3ccccc3)c2C)c1C | 5% | u | -1% | 0% | i | 30%
O=C1NC(c2ccccc2)N=C2Oc3ccccc3C=C12 (stereo unspecified) | u | -54* | u | 14% | i | 0%
O=c1cc(-c2ccc(O)cc2)oc2ccc3ccccc3c12 | 18µM* | -22 | 20% | 4% | i | -85%
CC(=O)N1CCN(c2cc(N3CCCC3)c(F)cc2[N+](=O)[O-])CC1 | -1% | -17 | u | 1% | u | -14%
Cc1cc(=O)oc2c(C(=O)/C=C\c3cccs3)c(O)ccc12 | u | -99* | 7% | 5% | i | -2%
CC1=C(C(=O)Nc2cccc(F)c2)C(c2ccsc2)C2=C(CC(C)(C)CC2=O)N1 (stereo unspecified) | 5.8µM* | 48 | x | 5% | u | -21%
COc1ccccc1CNC(=O)CCCn1c(=O)c2ccccc2n(Cc2ccc(C)cc2)c1=O | x | x | x | 0% | i | -6%
COc1ccc(OC)c(NC(=O)c2csnn2)c1 | x | x | x | -1% | i | 2%
Cc1ccc(CNC(=O)C2CCCN(S(=O)(=O)c3ccc4c(c3)oc(=O)n4C)C2)cc1 (stereo unspecified) | x | x | x | 1% | i | 7%
N#Cc1ccc(Oc2nc(C(N)=O)cc(-c3ccccc3)n2)cc1 | 1% | -11 | -3% | 1% | i | -12%
Clc1ccccc1-c1nn2c(-c3ccncc3)nnc2s1 | -1% | -67* | -2% | -3%[38.3 µM] | i | 4%
CCOc1cc(/C=C2\COc3ccccc3C2=O)ccc1OCC(=O)N(C)C | 15µM* | -98* | 15µM* | -2% | i | -27%
O=C(CO)N1CCC(c2[nH]nc(-c3ccc(Cl)cc3)c2-c2ccncn2)CC1 | x | x | x | x | x | -14%
CN(C)c1ccc(/C=C/c2c([N+](=O)[O-])c(=O)n(C)c(=O)n2C)cc1 | -6% | -1 | -6% | 1% | i | -13%
O=C(NC(NC(=S)Nc1ccc(Cl)cc1Cl)C(Cl)(Cl)Cl)c1cccc([N+](=O)[O-])c1 (stereo unspecified) | 12µM* | -102* | 21µM* | u | u | u
CCC(C(=O)Nc1cc(OC)ccc1OC)n1c(C)c2cnn(-c3ccccc3)c(=O)c2c1C (stereo unspecified) | x | x | x | -1% | i | 2%
Clc1cccc(CNCCNCc2cccc(Cl)c2)c1 | 16% | -53* | -2% | 6% | u | -24%
CC1CCc2cc(F)ccc2N1C(=O)CCl (stereo unspecified) | u | -97* | u | -1% | x | u
O=C(Nc1nnc(C2CC2)o1)c1ccc(S(=O)(=O)N2CCCCC2)cc1 | 10% | -69* | 20% | 2% | i | -21%
Cc1ccc2nc3c(cc2c1)c(NC(=O)C(C)(C)C)nn3CC(C)C | 2.9µM* | 28 | u | 1% | x | 0%
O=C1c2ccccc2NC(c2cccs2)N1O (stereo unspecified) | -1% | 13 | -78% | -2% | i | 41%
SMILES | MCF10A rerep | IL1B secr inh | SW480 rerep | PINK1 modulator | ATXN viability | ATXN2 expr inh
CC(C)(C)c1ccc(C(=O)Nc2nnc3n2CCS3)cc1 | x | x | x | 2% | u | u
CCOC(=O)C(C(=O)OCC)C(=O)c1cccc2ccc3ccccc3c12 | x | 33 | x | 0% | i | x
CCS(=O)(=O)c1ccc(C(=O)Nc2ccccc2OC)c(Cl)c1Cl | 4% | -60* | -6% | 0% | i | -17%[11.3 µM]
CCN(CC(=O)Nc1cc(S(=O)(=O)N2CCCCC2)ccc1Cl)Cc1ccccc1 | u | 6 | 16% | 0% | u | -21%
N/C(=N\OC(=O)/C=C/c1ccccc1Cl)c1ccccn1 | 4% | 1 | -5% | 2% | i | 16µM*
O=[N+]([O-])c1cc(/C=N/NC(=S)Nc2ccccc2Cl)ccc1Cl | u | -86* | 5% | -2% | i | -12%
COc1ccc(O)c(CN2CCCN(c3nc(C)c4cc(C)c(C)cc4n3)CC2)c1 | x | x | x | 0% | i | x
CC(C)CC[n+]1ccccc1/C=C/c1ccc(N(C)C)cc1 | 22% | -95* | 4.6µM* | 32µM* | u | u
CCOC(=O)c1c(C)oc2nc(C)nc(NCc3ccc(F)cc3)c12 | x | x | x | 2% | i | 7%
Oc1ccc(C[C@H]2CNC(=S)N2CC2CCCN2C[C@H](Cc2ccc(O)cc2)N2C[C@H](Cc3ccccc3)N(CC3CCCCC3)C2=S)cc1 (stereo partly specified) | u | -72* | 9% | 3% | u | u
COc1ccc(-n2c(-c3ccc(Br)cc3)c[n+]3c2CCCCC3)cc1 | 20% | -78* | 1% | 3% | i | u
CCc1ccc(OCC(=O)c2c(O)c3ccccc3oc2=O)cc1 | u | 14 | 9% | 1% | i | -3%
Cc1ccc2nc(-c3ccc(NC(=S)NC(=O)C(C)C)cc3)sc2c1 | 2% | u | 3% | u | i | 70%
Cc1ccc(NC(=O)COC(=O)c2ccc(Cl)nc2)cc1S(=O)(=O)N1CCCCC1 | 15% | -15 | -22% | -1% | i | 3%
CCN1CCN(CC(=O)Nc2cc(S(=O)(=O)N(CC)c3ccccc3)ccc2Cl)CC1 | 21µM* | u | u | 1% | i | -14%
N=C(N)c1ccc(Cl)cc1 | 28% | 21 | -11% | 0% | i | 5%
COc1ccc(N(CC(=O)Nc2ccccc2C(=O)NCC(C)C)S(C)(=O)=O)cc1 | -5% | 10 | 18µM* | 0% | i | 1%
COc1ccccc1NC(=O)Nc1nnc(C(C)C)s1 | -6% | 11 | -4% | 3% | i | 64%
COc1ccccc1NC(=O)Nc1nc(C(N)Cc2ccc(Cl)cc2)cs1 (stereo unspecified) | x | -12 | x | -1% | u | u
CSc1ccc(/C=C/C(=O)c2ccc(NC(=O)Cc3ccccc3)cc2)cc1 | u | -20 | 18µM* | 6%[38.3 µM] | i | -12%
CCC1CN(CC(=O)NCc2cc(C)n(C)n2)Cc2cc(OC)ccc2O1 (stereo unspecified) | x | x | x | -1% | i | x
O=C(Nc1ccc(F)cc1)C1CC(=O)n2ncnc2N1 (stereo unspecified) | 1% | -4 | -7% | 1% | i | -13%
CCOc1ccccc1/C=N/Nc1ccc(Cl)nn1 | -8% | 28 | -1% | 6% | i | 5%
